Our source for the z-score values is PubChem BioAssay AID1508600 (Functional Genomics Laboratory (NCATS/FGL), 2020).

About 3,700 (7%) of roughly 53,000 sequences were called active.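 How the source made its calls: active means gene knockdowns whose robust z-score for IL-1 alpha signal is at least 2 or at most -2, so actives lie on both sides; inactive means the rest.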 Many of the other results were omitted from the sample, so actives are more common in it than they were.

The test in a line: Components of the Cytosolic LPS Sensing Pathway: Gene Identification via Genome-wide siRNA Screen.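 Further: robust z of the log signal after scaling to non-targeting control siRNA wells of the plate.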 The note with it: RAW264.7 macrophages, IL-1a HTRF, actives lie on both sides, screened at 100 nM (by protocol), cells primed 5 h with Pam3CSK4 first. Summed up: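 Read-out: IL-1a HTRF on supernatant, divided by plate negative-control median ×100, log-transformed and converted to robust z-score. Cells were RAW264.7 given 100 nM siRNA, Pam3CSK4-primed 5 hours, then LipidA-transfected 24 hour.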
In general terms: TR-FRET usually uses a lanthanide donor and a delayed reading to cut background.
Regarding GCCCACACUUGCUAAUGAATT against Ppp1r26, the z-score is 0.468 (inactive). The result for GGGAGAGUCAAAAAAAGAUTT against Khdrbs1 reads -0.536 (inactive); that for CGAGGAUGAGUUCAGUGAGTT against Pdcl3, -1.19 (inactive); that for GGAAGAGAGGGUGAAUAUGTT against Tmem41b, -2.56 (active).

For the sequence GGGAGAUAUCUUCUCAGUATT against Psmb11, the z-score is 1.5 (inactive). The result for GGACCAACGUGCAGAAAUGTT against Metrn reads -0.702 (inactive). The result for CCUACAACGAACGGGAGAATT against Dpm1 reads 0.408 (inactive); that for GCCUUAAUGAGGGUUAUGCTT against Fbp1, -1.11 (inactive); that for GGACAGCUCUCAGAAUUCUTT against Ctse, -1.13 (inactive). With GCCAACAUGUAUCAAAGCUTT against Rpgr the figure was -1.11 (inactive); with GCAAAACUUGACUACCGCCTT against Bzw1, 2.08 (active). Regarding AAACAGUCAUUUCCUAUAGTT against Olfr1502, the z-score is -2.04 (active).

On to GCACAGGACUGAUGCUAAGTT against Wdr91, for which the z-score was 2.92 (active). With CGACGAAUGUCCUGAACAUTT against Tmem106a the figure was -0.193 (inactive); with CCAAGCGAAUGUCAAAAUATT against Fam163a, 0.66 (inactive).

As to GGACUCAGAUAUCUUUCAGTT against Adck1, the z-score is -0.328 (inactive). The result for GGUGUUGAACAAAUUAACUTT against Pprc1 reads 0.508 (inactive); that for “GGUGAGAAGACCAUUGAUUTT against Insr”, 0.459 (inactive). With CCGUGGGAUUUAAGAUAUCTT against Rab34 the figure was -0.931 (inactive); with CGUUACCAUGAGAGUUAAUTT against Pcdhb19, 3.83 (active); with “GCUUCUGUGGGCAACAGUUTT against Cryba1”, 0.0577 (inactive). The result for GCUCCUGUGAUUGAUGCAGTT against Dync1h1 reads 0.528 (inactive). With CCAUGUUUAUGGCACGCUGTT against Postn, the z-score was 0.536 (inactive).

Regarding GGUGAAAAUCAAGCUGAAUTT against Smarca2, the z-score is 1.36 (inactive). Take GCAUUAUUCAUAUGUUGGUTT against Fpr-rs4: the z-score is -0.318 (inactive). On to CCUUCUUGAAAACUCCAAGTT against Lum, for which the z-score is -0.862 (inactive).

Turning to GGUGAAAGACCAUUUAUUUTT against Zxdc, the z-score was 0.657 (inactive). The result for GGAAACAGCACAACAAACGTT against Adam26a reads 2.93 (active). The result for GGAUUUAGGCUACUUUUUCTT against Art4 reads -0.387 (inactive); that for GGAAAUCGAGCAAAAGACATT against Cep104, 1.5 (inactive). With CGUGGGCCUAUGCUUGUCATT against Tsc1 the figure was 0.32 (inactive); with GCUUGUUAAAAUUGGAAAGTT against Kif11, -1.47 (inactive); with CGAUGGUGAUUCCCAUGUUTT against Olfr996, 0.529 (inactive). As to CGGGUUUAGGAGCAACCUUTT against Zdhhc4, the z-score was -3.02 (active). The result for AACGUAAUUAGCGUGAAUUTT against Cyp2j11 reads 0.337 (inactive). As to CCAUCAACCCAUCAUGUGCTT against Pitpnc1, the z-score was -1.25 (inactive).

With GCUCUUGAAAUUUCACUCUTT against Ide, the z-score was 2.1 (active). On to GCAUUCACCGUACGUAUUCTT against Id4, for which the z-score is 0.187 (inactive). The result for GGCAGAUUGUGAAAAAACUTT against Slc9a6 reads -0.503 (inactive); that for UGGGAAGGUGCUCACUGAGTT against Dnph1, -2.53 (active). Take GGUUGAAGUCUAUUCUCGATT against Trap1: the z-score is -0.139 (inactive). With CGUGGAAAAGCUAUGUGCGTT against Lif the figure was -0.188 (inactive).

In the case of GGAACUGGAUCCUAGGAUATT against Sh3bp5l, the z-score is -1.35 (inactive).

Consider GCAUUUAAAAUACACGGUGTT against Arg1, for which the z-score was 0.264 (inactive). The result for GCUGUACGAGCAUACUGUGTT against Tnxb reads -1.46 (inactive); that for GAAGGUGAAGUGCAGGAAGTT against Fxyd7, -0.081 (inactive); that for CCAUUAUUCUAGUGUCCUATT against Olfr1368, -0.753 (inactive).

With GCCCACGUAUUUGUCUGCUTT against Sprn, the z-score was -2.58 (active). As to CCUAUAGCAAUGGCAGCAGTT against Pkn1, the z-score is -1.66 (inactive). With GGGCAAAUUAUGCUGUCAUTT against Tomm20 the figure was -1.7 (inactive); with GGAGAGAGAUGCCCAAAUCTT against Zfp507, -0.362 (inactive). On to GGCUCUCUGGAGAAUCAUGTT against Slc25a28, for which the z-score was 0.0751 (inactive). Consider GGUUGAAUAUACUUAGCACTT against Gm5082, for which the z-score was 0.947 (inactive). With GCGAUGUCAAUCAAUUCUGTT against Gpr37l1 the figure was 0.513 (inactive); with CCGAGUAAUUGGAAGUGGUTT against Ldha, 2.08 (active). Turning to GGGCAGCUACGUCAUUAAGTT against Prkg2, the z-score is -0.442 (inactive). With GGCUCCACACGAUUGUUAGTT against Gne the figure was -0.0134 (inactive); with GCUAAAGAAAAGUGGAGACTT against Pbdc1, 0.165 (inactive). With GGAUUUUCGAUUCUCUUACTT against Glg1 the figure was 2.25 (active); with GGGAAUUUAUGCAUUAGCATT against Kif2a, 0.111 (inactive); with GGCAGAAGCCUAAAACGGUTT against Nudt2, 0.00394 (inactive). Take GGAAGGUGUCUGUAAUAUATT against Slamf9: the z-score was -0.0451 (inactive). The result for GGAACUGCUAAUCAACCAUTT against Zmynd10 reads -2.14 (active); that for CCCUGAACAGGUCAUCUGUTT against Ctps2, 0.822 (inactive). The result for GGAUCUGGUUGGCAAGCAUTT against Krt33a reads 2.87 (active). With GGAUAAAGUUUAAGGAUGGTT against Vmn1r40 the figure was -0.43 (inactive); with GCUAAUCUAUCCGUGUCCUTT against B3gnt3, -0.522 (inactive); with CGAGAAACAGAGUAUCAAGTT against Utp23, 0.776 (inactive). Regarding GCCAAAUGUGCGUCAUCUATT against Zdhhc25, the z-score is -2.54 (active). With GGUAGACAAGAUCAUCGGATT against Dsc3 the figure was 0.711 (inactive); with GCACAGCUUUUUGGAUCUGTT against Zfyve26, -0.75 (inactive); with CGAUUAUCGGCCCAGCAAATT against Bmp1, 1.01 (inactive).

As to CCUUUUUGAGGAAUUUGGATT against Scaf8, the z-score was -0.0964 (inactive). Consider CGAAGGUCAAACAGUUUGATT against Stxbp6, for which the z-score was -0.558 (inactive).

In the case of GGGACAAGUUCAUCUGAUATT against Rin1, the z-score was 2.06 (active). With GGUAAAAUCACGCAGUAAATT against Ppp1r3a the figure was -0.56 (inactive).

Regarding GGAAUCCUCUAAAUGACCUTT against Vmn1r174, the z-score was -1.49 (inactive). With GGAGACAGAAAGAGAAAAGTT against Pou3f2, the z-score is -0.578 (inactive). The result for CCCAGUUGACAGGAGACCATT against Hps6 reads 1.13 (inactive); that for CCAGCUAAAAAGAUGGUAGTT against Rreb1, 0.319 (inactive); that for GUUUCUCCAUGGAGUCAUUTT against Psmb5, -0.742 (inactive).

On to CGGCAUGAGCAGUUUAUAUTT against Col19a1, for which the z-score was -1.04 (inactive).

GGCAUAAGAAAAUGGACCCTT against Fhit: the z-score is 2.04 (active). The result for GGAGUUCCUCAUGAAGAUGTT against Tmem241 reads -1.27 (inactive); that for GGCUAAAUCUCACACUCCATT against Mzb1, -2.18 (active). With GCUGGAGAUCAUCCUUCAGTT against Rph3al the figure was 0.742 (inactive); with GGAACUGGCCAAGUUUAAATT against Ing3, 0.653 (inactive); with GGUUACAGAAGAAUUAGAATT against Ift57, 9.9e-05 (inactive).

In the case of CCUUAAAAACUCGAGUAAATT against Gla, the z-score is 0.384 (inactive). With GGACUUGGAGAGCAAAAGCTT against Ano2 the figure was -2.14 (active). The result for GGAUCUGUGAGUUUGUAGCTT against D930030D11Rik reads 0.585 (inactive); that for GGCCUAUGUCAGCACUUUATT against Eif3f, -0.113 (inactive). The result for GCUAUUAAUAUCCUGGUCCTT against Slc7a2 reads -0.543 (inactive); that for GGCUGUGAGAUAGAUCUAATT against Arhgef40, 2.07 (active). On to CUUAGACCCAAUUCAAUUCTT against Zfp667, for which the z-score was -0.0845 (inactive).

For GGACAACCAGCUCAUUGUGTT against Cd82, the z-score was -1.09 (inactive). The result for GGAAAUCAUCUAUUCGGACTT against Klrc1 reads 2.62 (active); that for “GGGACAACAUUCAAAGGUCTT against Hdgfl1”, -0.322 (inactive). For the sequence GGCUAAAAUAAGCAAUCUGTT against Optc, the z-score was -1.35 (inactive). The result for “GGGAGGACAUCCAGACAAUTT against Fam13b” reads -0.305 (inactive). With GGAACUCAUGUGAAGCUCCTT against Ssu72 the figure was -0.544 (inactive). The result for GGGAAGAUGUGAUGUCUUUTT against Rab29 reads -0.556 (inactive); that for GCUGCUUUGCUAUCUCCUGTT against Apof, -2.25 (active).

Consider GGCUCUCAACUAAAGCAGCTT against Snu13, for which the z-score was -1.18 (inactive). Regarding GCCAUCUCUAUGUUGUUGATT against Smtnl2, the z-score was -0.108 (inactive). With CGCCACACACCAUCACAUUTT against Scap the figure was -0.0743 (inactive). With GGCCAUCUCUUCUACUGUATT against Glt28d2 the figure was 0.0935 (inactive); with GCCUUGGUCCUUAAAUAUATT against Slc7a2, -0.414 (inactive).
